# Measurements taken from PubChem BioAssay (NCATS).
# Values joined by “and” are separate entries in the source; they are usually repeats but may differ in a detail not shown here. Identical values can stand only once. Inconclusive results are not listed. Where a call stands in place of a potency, no number is given. A structure can be active in one record and inactive in another. Active and inactive are the calls of the source. Unless noted, calls come from the whole dose curve; as a rule, active = well fitted curve in the direction sought with a large enough effect; inconclusive = small, poorly fitted or top-dose-only effect, or another doubt; inactive = no such curve, though single readings can be large; an effect the other way counts as inactive or inconclusive.
# Experiments:
# [1] = Identifying Small Molecule Inhibitors of Pancreatic Cancer Stem Cells (Panc1, Spheroid) (AID 1259359); details: Panc1 spheroid cancer stem cell viability;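 note: compound exposure lasted 48 h before reading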
# Procedure, shortened: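 Viability is scored by CellTiter-Glo luminescence 48 h after dosing, expressed as percent activity against vehicle and no-cell references. Spheroid formats rely on cells cultured 14 days in stem cell media beforehand.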
# [2] = P-glycoprotein substrates identified in KB-8-5-11 adenocarcinoma cell line, qHTS therapeutic library screen (AID 1346987); details: KB-8-5-11 (P-gp overexpressing) viability, CellTiter-Glo, 72 h; series mostly up to 44.5 µM; note: nearly all actives have a fitted effect of over 65% in size
# Procedure, shortened: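 KB-8-5-11: colchicine-selected sub-line of KB-3-1 over-expressing P-gp; assay medium lacked colchicine. 72 h drug exposure at 37 degree C, CellTiter-Glo.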
# [3] = NS1 protein of Zika virus - qHTS assay to identify small molecule inhibitors in human HEK 293 cells (AID 1347053); details: HEK293 ZIKV MR766 infection, NS1 TR-FRET, 24 h; series mostly up to 46.1 µM; note: nearly all actives have a fitted effect of over 55% in size
# Procedure, shortened: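 HEK 293 cells, seeded 20 h at 37 C, were pretreated with compound 1 h, then infected with ZIKV MR766 (MOI = 0.5) for 24 h. NS1 was read by TR-FRET with two anti-NS1 antibodies, normalized to uninfected and infected wells.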
# [4] = Natriuretic polypeptide receptor (hNpr1) antagonism - Pilot counterscreen GloSensor control cell line (AID 1347045; calls by dose curve); details: HEK293 cGMP GloSensor cells, SNP-stimulated luminescence, 20 min; series mostly up to 38.3 µM
# Procedure, shortened: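 HEK293 cells carrying the GloSensor cGMP sensor (GIP/pGS-40F) were loaded with 2% GloSensor reagent for 2 h, exposed to compounds for 30 min, and then stimulated with 50 uM sodium nitroprusside for 20 min at room temperature.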
# [5] = target: Atrial natriuretic peptide receptor 1 (Homo sapiens) (UniProt P16066); experiment: Natriuretic polypeptide receptor (hNpr1) antagonism - Pilot screen (AID 1347049; calls by dose curve;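 note: agonist-evoked cGMP luminescence read 20 min after hNppA addition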); details: hNpr1 cells, antagonist mode cGMP read-out; series mostly up to 57.5 µM
# Procedure, shortened: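 HEK293 cells co-expressing hNpr1 and the GloSensor pGS-40F cGMP luciferase sensor were preloaded with 2% GloSensor reagent for 2 h. Compounds were added for 30 min at room temperature, then cells were stimulated with 0.1 nM hNppA for 20 min before luminescence readout.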
# [6] = target: Atrial natriuretic peptide receptor 2 (Homo sapiens) (UniProt P20594); experiment: Natriuretic polypeptide receptor (hNpr2) antagonism - Pilot subtype selectivity assay (AID 1347050; calls by dose curve); details: NPR2-expressing cells, cGMP antagonist-mode read-out; series mostly up to 38.3 µM
# Procedure, shortened: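 cGMP-sensor HEK293/hNpr2 cells; 2% GloSensor reagent 2 h RT; compounds 30 min; baseline luminescence read; 1 nM hNppC agonist 20 min RT; final luminescence read by CCD camera. Antagonism = reduced post-agonist signal.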
# Potency is the fitted concentration of half-maximal effect.
# Atrial natriuretic peptide receptor 2 (Homo sapiens), sequence (P20594 whole entry, looked up): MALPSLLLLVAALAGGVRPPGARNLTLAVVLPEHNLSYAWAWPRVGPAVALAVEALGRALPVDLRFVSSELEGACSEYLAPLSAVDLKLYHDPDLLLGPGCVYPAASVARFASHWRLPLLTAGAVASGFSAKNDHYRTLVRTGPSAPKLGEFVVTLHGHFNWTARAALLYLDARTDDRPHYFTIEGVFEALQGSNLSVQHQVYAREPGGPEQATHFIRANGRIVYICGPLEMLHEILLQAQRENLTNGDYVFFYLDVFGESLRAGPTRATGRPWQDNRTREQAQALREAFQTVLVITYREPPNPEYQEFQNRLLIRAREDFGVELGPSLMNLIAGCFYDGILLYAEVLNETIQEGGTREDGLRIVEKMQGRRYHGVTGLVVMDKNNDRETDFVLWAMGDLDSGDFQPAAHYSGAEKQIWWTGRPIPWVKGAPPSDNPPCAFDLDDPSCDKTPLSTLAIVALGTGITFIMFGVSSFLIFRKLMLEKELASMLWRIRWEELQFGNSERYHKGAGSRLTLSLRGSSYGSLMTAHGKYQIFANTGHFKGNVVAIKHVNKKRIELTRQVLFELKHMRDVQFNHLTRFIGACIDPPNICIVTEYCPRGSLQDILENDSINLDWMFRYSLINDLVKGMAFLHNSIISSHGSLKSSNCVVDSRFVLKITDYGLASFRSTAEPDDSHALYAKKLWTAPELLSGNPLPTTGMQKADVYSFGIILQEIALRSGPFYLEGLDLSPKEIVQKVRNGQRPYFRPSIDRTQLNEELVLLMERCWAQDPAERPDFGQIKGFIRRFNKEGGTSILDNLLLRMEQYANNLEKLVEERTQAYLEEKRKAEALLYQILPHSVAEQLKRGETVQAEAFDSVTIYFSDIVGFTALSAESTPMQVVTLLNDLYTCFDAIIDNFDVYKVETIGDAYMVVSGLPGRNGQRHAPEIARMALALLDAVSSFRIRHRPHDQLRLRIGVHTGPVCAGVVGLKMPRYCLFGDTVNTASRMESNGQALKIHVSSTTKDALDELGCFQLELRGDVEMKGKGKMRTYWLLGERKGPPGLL
# Atrial natriuretic peptide receptor 1 (Homo sapiens), sequence (P16066 whole entry, looked up): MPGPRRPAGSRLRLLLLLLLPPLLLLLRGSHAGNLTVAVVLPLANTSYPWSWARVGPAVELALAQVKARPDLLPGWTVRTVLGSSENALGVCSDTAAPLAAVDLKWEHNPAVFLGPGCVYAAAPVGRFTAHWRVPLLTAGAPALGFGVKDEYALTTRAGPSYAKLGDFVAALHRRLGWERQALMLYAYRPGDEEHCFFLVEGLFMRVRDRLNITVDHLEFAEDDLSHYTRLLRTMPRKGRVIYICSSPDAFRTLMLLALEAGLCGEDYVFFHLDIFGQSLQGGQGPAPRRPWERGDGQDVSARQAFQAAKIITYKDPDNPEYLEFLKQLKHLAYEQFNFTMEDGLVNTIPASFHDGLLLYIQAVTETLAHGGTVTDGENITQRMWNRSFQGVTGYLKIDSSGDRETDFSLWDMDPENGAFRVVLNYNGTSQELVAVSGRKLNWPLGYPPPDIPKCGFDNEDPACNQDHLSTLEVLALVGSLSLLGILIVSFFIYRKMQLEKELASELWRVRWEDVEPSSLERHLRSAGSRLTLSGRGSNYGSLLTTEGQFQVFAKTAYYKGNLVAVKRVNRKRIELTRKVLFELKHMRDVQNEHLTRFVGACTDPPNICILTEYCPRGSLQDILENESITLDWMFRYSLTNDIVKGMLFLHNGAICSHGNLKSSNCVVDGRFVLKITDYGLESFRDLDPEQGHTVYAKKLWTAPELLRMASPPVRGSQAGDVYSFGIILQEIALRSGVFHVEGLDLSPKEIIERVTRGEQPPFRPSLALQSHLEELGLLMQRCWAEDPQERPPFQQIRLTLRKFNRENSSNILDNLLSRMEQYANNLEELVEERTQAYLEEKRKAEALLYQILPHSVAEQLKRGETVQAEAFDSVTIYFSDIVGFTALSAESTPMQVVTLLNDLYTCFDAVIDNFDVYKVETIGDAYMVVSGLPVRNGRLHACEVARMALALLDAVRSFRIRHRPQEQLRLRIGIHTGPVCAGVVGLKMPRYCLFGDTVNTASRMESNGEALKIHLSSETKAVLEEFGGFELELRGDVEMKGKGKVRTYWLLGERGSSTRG
structure (smiles),measurement,setting,value
COc1cc([C@@H]2c3cc4c(cc3[C@H](O)[C@H]3COC(=O)[C@H]23)OCO4)cc(OC)c1OC,Potency,[1],0.0021 µM (active)
CCCOc1ccc(C(=O)OCCN(CC)CC)cc1N,Potency,[2],inactive
same,Potency,[3],inactive
C[C@@H]1CN(c2c(F)c(N)c3c(=O)c(C(=O)O)cn(C4CC4)c3c2F)C[C@H](C)N1,Potency,[2],inactive
same,Potency,[3],inactive
CCOC(=O)c1ccc(C#Cc2ccc3c(c2)C(C)(C)CCS3)nc1,Potency,[2],inactive
same,Potency,[3],inactive
C[C@@H](NCCCc1cccc(C(F)(F)F)c1)c1cccc2ccccc12,Potency,[2],inactive and 20.6 µM (active)
same,Potency,[3],inactive
COc1ccc(C(=O)CC(=O)c2ccc(C(C)(C)C)cc2)cc1,Potency,[2],inactive
same,Potency,[3],inactive
COc1ccc2cc3[n+](cc2c1OC)CCc1cc2c(cc1-3)OCO2,Potency,[2],inactive
same,Potency,[3],inactive
COC(=O)Nc1nc2ccc(S(=O)c3ccccc3)cc2[nH]1 (stereo not drawn),Potency,[2],10.5 µM (active)
same,Potency,[3],inactive
CCC(C)(C)c1ccc(CC(C)CN2C[C@@H](C)O[C@@H](C)C2)cc1 (stereo partly drawn),Potency,[2],inactive
same,Potency,[3],inactive
C1CCC(C(CC2CCCCN2)C2CCCCC2)CC1 (stereo not drawn),Potency,[2],5.17 µM (active) and 16.6 µM (active)
same,Potency,[3],10 µM (active) and 11.8 µM (active)
CCCCc1oc2ccc(NS(C)(=O)=O)cc2c1C(=O)c1ccc(OCCCN(CCCC)CCCC)cc1,Potency,[2],26.4 µM (active) and 16.4 µM (active)
same,Potency,[3],11.8 µM (active)
CN(C)c1ccc(C(=C2C=CC(=[N+](C)C)C=C2)c2ccc(N(C)C)cc2)cc1,Potency,[2],8.2 µM (active) and 1.48 µM (active)
same,Potency,[3],inactive and 3.72 µM (active)
CCN[C@H]1C[C@H](C)S(=O)(=O)c2sc(S(N)(=O)=O)cc21,Potency,[2],inactive
same,Potency,[3],inactive
O=C(NCC1CN(c2ccc(N3CCOCC3=O)cc2)C(=O)O1)c1ccc(Cl)s1 (stereo not drawn),Potency,[2],inactive
same,Potency,[3],inactive
Nc1nc(N)nc(-c2cc(Cl)ccc2Cl)n1,Potency,[2],inactive
same,Potency,[3],inactive
C#CCN[C@@H]1CCc2ccccc21,Potency,[2],inactive
same,Potency,[3],inactive
COc1ccccc1OCC(O)COC(N)=O (stereo not drawn),Potency,[2],inactive
same,Potency,[3],inactive
CC(C)Cn1cnc2c(N)nc3ccccc3c21,Potency,[2],inactive
same,Potency,[3],inactive
NC(=O)N1c2ccccc2CC(=O)c2ccccc21,Potency,[2],inactive
same,Potency,[3],inactive
CC(=O)CC(c1ccccc1)c1c(O)c2ccccc2oc1=O (stereo not drawn),Potency,[2],inactive
same,Potency,[3],inactive
NNC(=O)c1ccncc1,Potency,[2],inactive
same,Potency,[3],inactive
CCn1cc(C(=O)O)c(=O)c2cc(F)c(N3CCNCC3)nc21,Potency,[2],inactive
same,Potency,[3],inactive
Nc1nc(=S)c2[nH]cnc2[nH]1,Potency,[2],5.8 µM (active) and 1.18 µM (active)
same,Potency,[3],inactive
C[C@@H]1C[C@H]2[C@@H]3CCC4=CC(=O)C=C[C@]4(C)[C@@]3(Cl)[C@@H](O)C[C@]2(C)[C@@]1(OC(=O)c1ccco1)C(=O)CCl,Potency,[2],inactive
same,Potency,[3],inactive
O=c1oc2c(O)c(O)cc3c(=O)oc4c(O)c(O)cc1c4c23,Potency,[2],inactive
same,Potency,[3],inactive
Cc1ncc([N+](=O)[O-])n1CCO,Potency,[2],inactive
same,Potency,[3],inactive
COC(=O)Nc1nc2ccc(Sc3ccccc3)cc2[nH]1,Potency,[2],495 nM (active) and 1.18 µM (active)
same,Potency,[3],inactive
CN(C)CCc1c[nH]c2ccc(C[C@H]3COC(=O)N3)cc12,Potency,[2],inactive
same,Potency,[3],inactive
COc1cccc(N(C)C(=S)Oc2ccc3c(c2)CCCC3)n1,Potency,[2],inactive
same,Potency,[3],inactive and 18.7 µM (active)
COc1ncnc(NS(=O)(=O)c2ccc(N)cc2)c1OC,Potency,[2],inactive
same,Potency,[3],inactive
CC(C)(C)NC(=O)[C@H]1CC[C@H]2[C@@H]3CC[C@H]4NC(=O)C=C[C@]4(C)[C@H]3CC[C@]12C,Potency,[2],inactive
same,Potency,[3],inactive
CCn1cc(C(=O)O)c(=O)c2cc(F)c(N3CCN(C)CC3)cc21,Potency,[2],inactive
same,Potency,[3],inactive
C[C@@H](CN1CC(=O)NC(=O)C1)N1CC(=O)NC(=O)C1,Potency,[2],inactive and 18.7 µM (active)
same,Potency,[3],inactive
CC(C)C1CCC(C(=O)N[C@H](Cc2ccccc2)C(=O)O)CC1 (stereo partly drawn),Potency,[2],inactive
same,Potency,[3],inactive
C[C@]12C=CC(=O)C=C1CC[C@@H]1[C@@H]2C(=O)C[C@@]2(C)[C@H]1CC[C@]2(O)C(=O)CO,Potency,[2],inactive
same,Potency,[3],inactive
O=C(O)c1cc(=O)[nH]c(=O)[nH]1,Potency,[2],inactive
same,Potency,[3],inactive
COCCCOc1cc(C[C@@H](C[C@H](N)[C@@H](O)C[C@H](C(=O)NCC(C)(C)C(N)=O)C(C)C)C(C)C)ccc1OC,Potency,[2],inactive
same,Potency,[3],inactive
Cc1cccc(Nc2ccncc2S(=O)(=O)NC(=O)NC(C)C)c1,Potency,[2],inactive
same,Potency,[3],inactive
Cc1onc(-c2ccccc2Cl)c1C(=O)N[C@@H]1C(=O)N2[C@@H]1SC(C)(C)[C@@H]2C(=O)O,Potency,[3],inactive
CN1CCN(c2c(F)cc3c(=O)c(C(=O)O)cn(CCF)c3c2F)CC1,Potency,[2],inactive
same,Potency,[3],inactive
CCN(C)C(=O)Oc1cccc([C@H](C)N(C)C)c1,Potency,[2],inactive
same,Potency,[3],inactive
CCc1cc(C(N)=S)ccn1,Potency,[2],inactive
same,Potency,[3],inactive
Cc1ccc(S(=O)(=O)N[C@@H](Cc2ccccc2)C(=O)CCl)cc1,Potency,[4],3.29 µM (active)
same,Potency,[5],12 µM (active)
same,Potency,[6],5.85 µM (active)
same,Potency,[3],inactive
CN(Cc1cc(Br)cc(Br)c1N)C1CCCCC1,Potency,[2],inactive
same,Potency,[3],inactive
COc1ccc2c(c1)c(CC(=O)OCC(=O)O)c(C)n2C(=O)c1ccc(Cl)cc1,Potency,[2],inactive
same,Potency,[3],inactive
O=C(O)c1ccc(-n2nc(-c3ccccc3O)nc2-c2ccccc2O)cc1,Potency,[3],inactive
CC(C)(Sc1cc(C(C)(C)C)c(O)c(C(C)(C)C)c1)Sc1cc(C(C)(C)C)c(O)c(C(C)(C)C)c1,Potency,[2],inactive
same,Potency,[3],inactive
CCOC(=O)[C@H](CCc1ccccc1)N[C@H]1CCc2ccccc2N(CC(=O)O)C1=O,Potency,[2],inactive and 23.5 µM (active)
same,Potency,[3],inactive
CC(C)(C#N)c1cc(Cn2cncn2)cc(C(C)(C)C#N)c1,Potency,[3],inactive
CCC(=O)O[C@]1(C(=O)CCl)[C@@H](C)C[C@H]2[C@@H]3CCC4=CC(=O)C=C[C@]4(C)[C@@]3(F)[C@@H](O)C[C@@]21C,Potency,[2],inactive
same,Potency,[3],inactive
O=c1cc(O)c(Cl)c[nH]1,Potency,[2],inactive
same,Potency,[3],inactive
CC(=O)Oc1ccccc1C(=O)Nc1ncc([N+](=O)[O-])s1,Potency,[2],inactive and 13 µM (active)
same,Potency,[3],inactive
Cc1nnc(C(=O)NC(C)(C)c2nc(C(=O)NCc3ccc(F)cc3)c(O)c(=O)n2C)o1,Potency,[2],inactive
same,Potency,[3],inactive
O=S(=O)(O)CCS,Potency,[2],inactive
same,Potency,[3],inactive
CCCc1nc(C)c2c(=O)[nH]c(-c3cc(S(=O)(=O)N4CCN(CC)CC4)ccc3OCC)nn12,Potency,[3],inactive and 10.5 µM (active)
N[C@@H](C(=O)N[C@@H]1C(=O)N2C(C(=O)O)=C(Cl)CS[C@H]12)c1ccccc1,Potency,[2],inactive
same,Potency,[3],inactive
CCOc1cc(N)c(Cl)cc1C(=O)NCC1CN(Cc2ccc(F)cc2)CCO1 (stereo not drawn),Potency,[2],inactive
same,Potency,[3],inactive
CC(=O)[C@H]1CC[C@H]2[C@@H]3CC=C4C[C@@H](O)CC[C@]4(C)[C@H]3CC[C@]12C,Potency,[2],inactive
same,Potency,[3],inactive
S=P(N1CC1)(N1CC1)N1CC1,Potency,[2],inactive
same,Potency,[3],inactive
CN(C)CCc1c[nH]c2ccc(CS(=O)(=O)N3CCCC3)cc12,Potency,[2],inactive
same,Potency,[3],inactive
CC(C)(C)C(=O)OCOP(=O)(COCCn1cnc2c(N)ncnc21)OCOC(=O)C(C)(C)C,Potency,[2],inactive
same,Potency,[3],inactive
Nc1ccc(S(=O)(=O)Nc2ccccn2)cc1,Potency,[3],inactive
Cn1nnc2c(C(N)=O)ncn2c1=O,Potency,[2],inactive
same,Potency,[3],inactive
Nc1[nH]c(=O)ncc1F,Potency,[3],inactive
Cc1nnc(NS(=O)(=O)c2ccc(N)cc2)s1,Potency,[3],inactive
NC(=O)c1cccnc1,Potency,[3],inactive
CN(CCOc1ccc(CC2SC(=O)NC2=O)cc1)c1ccccn1 (stereo not drawn),Potency,[2],inactive
same,Potency,[3],inactive
CCCN[C@H]1CCc2nc(N)sc2C1,Potency,[2],inactive
same,Potency,[3],inactive
O=P(O)(O)C(O)(Cc1cccnc1)P(=O)(O)O,Potency,[2],inactive
same,Potency,[3],inactive
CCOC(=O)[C@H](CCc1ccccc1)N[C@H]1CS[C@H](c2cccs2)CN(CC(=O)O)C1=O,Potency,[2],inactive
same,Potency,[3],inactive
CN1CCCC(n2nc(Cc3ccc(Cl)cc3)c3ccccc3c2=O)CC1 (stereo not drawn),Potency,[2],inactive
same,Potency,[3],inactive
CC[C@H](C)C(=O)O[C@H]1C[C@@H](C)C=C2C=C[C@H](C)[C@H](CC[C@@H]3C[C@@H](O)CC(=O)O3)[C@H]21,Potency,[2],18.7 µM (active)
same,Potency,[3],inactive
CCCc1cc(C(N)=S)ccn1,Potency,[2],inactive
same,Potency,[3],inactive
CS(=O)(=O)c1ccc([C@@H](O)[C@@H](CO)NC(=O)C(Cl)Cl)cc1,Potency,[2],inactive
same,Potency,[3],inactive
O=C(O)c1cccnc1,Potency,[2],inactive
same,Potency,[3],inactive
